Source: PubChem
Lassa entry inh: qHTS for Inhibitors of binding or entry into cells for Lassa Virus | Potency, µM (titrated, usually from 37.9 µM), without a hit: at the highest dose activity change, negative = inhibition, most hits filed as inhibitors | Lassa virus pseudotype entry inhibition, cell reporter | actives 1.2% (n = 300,000); calls by dose curve; tested in HEK293 cells; note: potency is the fitted concentration of half-maximal effect; % is set by controls: 0 for no effect and ±100 for the full control effect; nearly all actives have a fitted effect of over 50% in size
AMA1-RON2 inh: qHTS for Inhibitors of AMA1-RON; Towards Development of Antimalarial Drug Lead: Primary Screen. Potency, µM (doses to about 58.2 µM), for the others: at the top dose activity change, negative = inhibition, hits mostly inhibitors. AlphaScreen AMA1-biotinylated RON2 peptide binding. Plasmodium falciparum AMA1 (3D7) - RON2 peptide interaction. actives 0.2% (n = 360,000); active = well fitted inhibition curve with a large enough effect; inconclusive = small, poorly fitted or top-dose-only effect; inactive = no such curve, though single readings can be large or run the other way;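 note: potency is the fitted concentration of half-maximal effect; 0% = vehicle wells and -100% = peptide control; nearly all actives have a fitted effect of over 45% in size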
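AMA1 (3D7) with his tag at 25 nM final met compounds first, then biotinylated RON2 peptide at 25 nM; detection used donor plus acceptor beads, 10 µg/mL apiece, read by AlphaScreen after 30 min at room temperature.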
Shiga toxin inh: A qHTS for Small Molecule Inhibitors of Shiga Toxin. actives 9.2% (n = 290,000). Vero cells, Shiga toxin protein synthesis inhibition reporter. inhibition, % at 38.7 µM; in the data active = inhibition mostly above about 28%, no sharp cut-off; inactive = mostly below about 43%; note: 0% is about no effect
Marburg entry inh: qHTS for inhibitors of binding or entry into cells for Marburg Virus. Marburg virus pseudotyped entry inhibition, cell reporter. Potency, µM (series often up to 37.8 µM), inactives show at the highest dose activity change, negative = inhibition, actives largely listed as inhibitors. actives 1.8% (n = 300,000). AID 540276, 2011; calls by dose curve; tested in HEK293 cells; note: potency is the fitted concentration of half-maximal effect; % is set by controls: 0 for no effect and ±100 for the full control effect
CHX counter: Cycloheximide Counterscreen for Small Molecule Inhibitors of Shiga Toxin; max response, %; cell reporter, cycloheximide protein synthesis inhibition counterscreen; actives 12% (n = 300,000); AID 2314, 2010; in the data active = max response mostly above about 13%, no sharp cut-off; inactive = mostly below about 14%; note: read at 38.3 µM for the half of the compounds with a filed dose; 0% is about no effect
Numbers without * were called inactive; ? = inconclusive; . = not tested or not shown; [ ] = dose if it differs, or a comment. Shown is part of a subset that was picked to be rich in hits.

SMILES	Lassa entry inh	AMA1-RON2 inh	Shiga toxin inh	Marburg entry inh	CHX counter
CCC(=O)c1cc(F)c(N2CCN(C(=O)c3ccco3)CC2)cc1C	.	-9.7%	45.2*	.	24.2*
CCN(CC)S(=O)(=O)c1cc(C)ccc1NC(=S)Nc1cccnc1	?	15.0%	9.0	11.2µM*	10.7
COc1cc(C(=O)N2CCC(c3nc4ccccc4o3)CC2)cc(OC)c1OC	-9.3%[46.1 µM]	.	.	-22.6%[46.1 µM]	.
O=C(Nc1ccc(Cl)cc1)c1cccc(N2C(=O)C3C4CCC(C4)C3C2=O)c1 (stereo not given)	?	-10.3%	52.4*	?	22.5*
O=C(c1scc2c1CCCC2)N1CCCCC1	11.1%	0.0%	24.8	16.5%[46.1 µM]	12.4
CC(C)C[C@H](NC(=O)[C@H](Cc1ccccc1)NC(=O)[C@H](Cc1ccccc1)NC(=O)[C@@H](N)CO)C(=O)N[C@@H](CCCN=C(N)N)C(=O)N[C@@H](CC(N)=O)C(=O)O	.	.	-4.7	.	-8.1
CC1CSc2nc3sc4c(c3c(=O)n21)CCCC4 (stereo not given)	3.7%	-10.9%	25.9	?	22.1*
COc1ccc(N2CCN(C(=O)c3nc(-c4ccc(Cl)cc4)n4c3CCCCC4)CC2)cc1	-13.3%[46.1 µM]	.	.	.	.
O=C(c1cc2ccccc2oc1=O)N(Cc1ccco1)C1CCS(=O)(=O)C1 (stereo not given)	28.9%	19.7%	35.5	9.2%	29.4*
O=C(COc1ccccc1F)Nc1ccccc1C(=O)OCc1cc(=O)n2nc(C3CC3)sc2n1	23.2%[46.1 µM]	.	.	.	.
CC(C)C/C(=N/O)c1cn(C)c2ccccc12	1.12µM*	-0.2%	13.9	?	16.8
O=C(NC1CCCC1)C(c1ccncc1)N(Cc1ccco1)C(=O)c1ccc(-c2ccccc2)[nH]1 (stereo not given)	.	-24.2%	32.5	10µM*	6.8
Cc1c(C(=O)Nc2ccccc2)sc2nc(-c3ccccc3)cn12	3.1%	3.0%	61.0*	-0.6%	38.7*
NCCNCCNCCN	-10.6%	55.4%	-10.0	2.9%	-2.0
COc1cc(CNC2CCCC2)cc(Cl)c1OCc1ccccc1Cl	?	0.0%	-14.8	10.3µM*	-2.4
CCn1c(C)nc2cc(C(=O)NNC(=S)Nc3ccccc3)ccc21	4.47µM*	38.4%	70.7*	?	31.8*
O=C(Nc1nc(-c2ccncc2)cs1)c1ccc(F)cc1	.	0.0%	-6.5	.	5.7
CCN(CC)CCNC(=O)c1c(C)n(-c2ccccc2)c2cc(Br)c(OC)cc12	7.3µM*	-22.7%	-24.9	?	-6.8
Cc1ccc(SCCC(=O)NCc2ccco2)cc1	-21.0%	-6.1%	11.7	10.5%[46.1 µM]	4.6
CCCCN(CC)c1nc(C)nc2c1c(C)c(C)n2-c1c(C)cc(C)cc1C	.	.	4.9	.	5.2
C/C(=N\Nc1cccc(Cl)c1)C1(C)N(O)C(C)(C)C(c2ccco2)=[N+]1[O-] (stereo not given)	.	-19.4%	73.7*	.	30.1*
c1ccc(OCCCc2nc(-c3ccncc3)no2)cc1	13.5%	-5.5%	13.9	-23.4%	-2.1
O=[N+]([O-])c1ccc2sc(SCc3nc4ccccn4c3Br)nc2c1	.	.	1.3	.	0.2
C/C(=N\NC(=O)c1cccs1)c1c(O)cc(C)oc1=O	.	137.5%	84.1*	.	51.1*
CC(O)CNC(=O)C1CCN(Cc2ccc(OCc3ccccc3)cc2)CC1 (stereo not given)	-3.7%	?	129.9*	?	36.8*
SMILES	Lassa entry inh	AMA1-RON2 inh	Shiga toxin inh	Marburg entry inh	CHX counter
O=C(NNC(=O)c1ccccc1O)c1ccc(S(=O)(=O)Nc2ccccc2)cc1	?	94.5%	.	?	.
COc1ccc2cc3cc(C(=O)N4CCCC(C)C4)oc3nc2c1 (stereo not given)	.	-10.6%	82.0*	.	37.7*
COn1c(-c2ccc(Cl)cc2)nc2ncccc21	.	3.7%	60.1*	.	49.5*
CCOC(=O)Nc1ccc2nc(-c3cscn3)[nH]c2c1	.	8.3%	.	.	.
Cc1cc2c(s1)c1cnn(Cc3ccccc3Cl)c(=O)c1n2C	.	.	8.8	.	12.2
Nc1cc(C(=O)c2ccccc2)ccc1N1CCOCC1	0.0%	1.6%	116.8*	-10.5%	27.5*
CCCN(CC(=O)Nc1ccccc1OC)C(=O)Cn1c(=O)oc2ccccc21	-4.1%	2.5%	.	2.4%[46.1 µM]	.
O=C(O)CN(CC(=O)O)CC(=O)O	.	-3.4%	.	.	.
Cc1noc(/C=C/N(C)C)c1S(=O)(=O)N(C)Cc1ccc(F)cc1	.	-12.2%	17.8	.	-3.7
COC(=O)c1cc(NC(=O)c2cccc(Cl)c2)c(=O)oc1/C=C/Nc1cc(C)cc(C)c1	.	.	57.5*	.	16.1
COc1cccc(NC(=O)c2cccnn2)c1	.	0.0%	17.7	.	20.9*
O=C(COc1ccccc1)c1cn(CC(=O)N2CCOCC2)c2ccccc12	9.1%	23.7%	21.7	-13.2%	6.4
O=C(CN1CCOCC1)Nc1nc(-c2ccc3c(c2)CCN3S(=O)(=O)c2ccccc2)cs1	?	10.3%	-15.5	?	8.5
COC(=O)c1cc(CSc2nc3ccccc3[nH]2)oc1C	?	-18.2%	36.2*	?	32.3*
Cc1cccc(OCc2nnc(SCC(=O)Nc3ccc(N4CCOCC4)cc3)o2)c1	-12.8%[46.1 µM]	5.3%	-11.3	?	-0.4
CCc1ccccc1NC(=O)c1cc2sccc2n1C	.	-23.4%	42.3*	.	49.0*
O=C(NCC(O)c1ccc([N+](=O)[O-])cc1)c1cccc(S(=O)(=O)N2CCCC2)c1 (stereo not given)	-0.4%	8.5%	6.8	?	1.6
CCOc1ccccc1NC1(c2ccccc2)C(=O)c2ccccc2C1=O	-0.8%[46.1 µM]	.	.	.	.
CCOC(=O)c1cnc(SCCc2ccccc2)nc1N	?	14.0%	97.0*	1.8%	35.2*
CC(=O)N1CCCc2cc(S(=O)(=O)N(C)CC(=O)Nc3ccc(C(C)C)cc3)ccc21	-27.6%[46.1 µM]	.	.	.	.
COc1ccc(N=C2SC(CC(=O)Nc3ccccc3OC)C(=O)N2Cc2ccco2)cc1 (stereo not given)	16.4µM*	0.0%	39.7*	?	24.5*
O=C(O)c1ccc(/C=N/Nc2ncc(Cl)cc2Cl)cc1	.	20.7%	65.2*	.	20.6
O=C(Nc1nc2ccccc2[nH]1)c1ccc(Cl)c(S(=O)(=O)N2CCCC2)c1	?	80.9%	70.9	?	33.4*
Cc1cc(NCCCN2CCOCC2)n2nc(C)c(-c3ccccc3)c2n1	3.8%	-1.5%	21.5	?	-0.6
CC(C)Oc1ccc(CSc2ncn[nH]2)cc1	?	-1.3%	50.9*	?	32.4*
SMILES	Lassa entry inh	AMA1-RON2 inh	Shiga toxin inh	Marburg entry inh	CHX counter
COc1ccccc1CNC(=O)CN(C)S(=O)(=O)c1ccc(Br)s1	-2.6%	1.8%	56.9*	-20.9%[46.1 µM]	20.9*
c1ccc2c(-c3nc4ccccc4[nH]3)cccc2c1	.	-2.6%	.	.	.
CCOCCCNC(=O)c1cnc2sc(N3CCCCCC3)nn2c1=O	-13.5%[46.1 µM]	.	.	.	.
COc1cccc(C(=O)/C=C/Nc2ccc(S(=O)(=O)Nc3nc(C)cc(C)n3)cc2)c1	3.4%	-8.1%	-4.0	25.4%	9.9
O=C(Nc1ccncc1)Nc1cccc(F)c1	16.7%[46.1 µM]	-5.4%	66.6	-7.8%[46.1 µM]	29.3*
CC(=O)Nc1ccc(S(=O)(=O)Nc2nc3ccccc3s2)cc1	16.9%	-1.2%	-23.9	18.7%	5.1
